# High-throughput results as filed in PubChem BioAssay.
# This is one part of a sample in which hits are shown more often than they occur.
# EphB4 antag: blocks human EphB4 binding to ephrin-B2; AID 720; hit rate 0.15% among 97,000; EphB4 LBD / TNYL-RAW-Alexa532 peptide, fluorescence polarization; inhibition, % at 7 µM; P54760;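 active = inhibition above the screen-wide mean inhibition plus 3 SD, cut at about 15% in these data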;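 note: 0% = DMSO wells and 100% = excess unlabeled TNYL-RAW peptide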
# DAT uptake mod: human DAT dopamine uptake with cocaine, either direction | Q01959 | LLC-PK1 hDAT cells, [14C]-dopamine uptake with cocaine IC80; actives deviate in either direction | hit rate 1.3% among 110,000 | B-score at 10 µM | AID 449768;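 active = Z score or B-score, a plate-position-corrected score, falls beyond the plate's 99.7% confidence bounds, in either direction; inactive = both scores lie inside the 99.7% bounds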;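 note: scored against the spread of the other compound wells on the same plate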
# Target sequence (Q01959 whole entry, looked up): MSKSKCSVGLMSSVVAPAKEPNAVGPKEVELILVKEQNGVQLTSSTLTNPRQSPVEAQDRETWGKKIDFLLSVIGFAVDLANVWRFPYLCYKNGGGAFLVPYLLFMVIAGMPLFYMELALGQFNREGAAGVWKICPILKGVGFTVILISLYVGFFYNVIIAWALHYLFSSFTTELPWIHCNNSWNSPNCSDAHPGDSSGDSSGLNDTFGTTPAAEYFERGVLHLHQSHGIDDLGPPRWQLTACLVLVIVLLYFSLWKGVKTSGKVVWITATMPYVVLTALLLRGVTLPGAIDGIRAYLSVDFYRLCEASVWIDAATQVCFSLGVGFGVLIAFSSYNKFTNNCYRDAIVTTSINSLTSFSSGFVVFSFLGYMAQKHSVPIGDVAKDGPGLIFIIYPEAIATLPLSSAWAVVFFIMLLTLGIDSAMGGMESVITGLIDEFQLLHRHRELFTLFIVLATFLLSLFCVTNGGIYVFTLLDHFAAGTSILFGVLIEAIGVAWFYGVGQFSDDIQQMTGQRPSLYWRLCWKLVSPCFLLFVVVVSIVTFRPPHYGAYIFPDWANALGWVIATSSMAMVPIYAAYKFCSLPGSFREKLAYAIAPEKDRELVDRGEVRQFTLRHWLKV
# D1 mod: allosterically modulates the human D1 dopamine receptor; HEK293 D1, CRE-luciferase, dopamine EC30 potentiation; actives deviate in either direction; AID 641; B-score at 10 µM; hit rate 5.9% among 58,000; P21728;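 active = luminescence count or its row- and column-corrected plate score outside the 99.7% band of the plate's sample wells, on either side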
# * hit, by the source's call; . = not tested or not shown.
SMILES,EphB4 antag,DAT uptake mod,D1 mod
C=CCOc1cccc(C2/C(=C(/O)c3ccccc3)C(=O)C(=O)N2CCCN2CCOCC2)c1 (centres undefined),.,.,-0.33
CCn1cc(C(=O)NCc2ccc(C)o2)c2cc(OC)c(OC)cc2c1=O,-11,-0.57,-6.3*
C=CCc1ccccc1OCC(O)CN1CCN(c2ccccc2F)CC1 (centres undefined),6,-0.14,-4.6*
COc1ccc(/C=C2\CCc3ccccc3C2=O)cc1OC,1,-1.2,.
Cc1ccc(N2C(=O)c3ccccc3C2O)nc1 (centres undefined),.,.,-6.7*
C#Cc1ccc([C@@H]2C=C(C(=O)OCC=C)O[C@H](OCc3ccc(CO)cc3)C2)cc1,.,0.6,.
CCOC(=O)c1c(OCC)[nH]c2ccc(O)cc12,3,-0.85,.
Cc1cc(/C=N\NC(=O)CC(=O)NC2CCCCC2)c(C)n1-c1ccc(Cl)c(Cl)c1,0,-3.7*,.
CCCn1c(SCC(=O)NCCc2ccc(Cl)cc2Cl)n[nH]c1=O,4,3.4*,0.17
CCC(C)(C)NC(=O)C(c1ccc(OC)cc1)N(Cc1cccs1)C(=O)CCC(=O)Nc1cc(C)on1 (centres undefined),-3,2.1,.
CCSC1=C(C#N)C2(CCCC2)C(C#N)=C(N)N1,2,-2.7*,1.4
CC(=O)c1ccc(NC(=O)C2(c3ccccc3)CCOCC2)cc1,4,0.8,.
COc1ccccc1NC(=O)CSC(N)=O,1,0.24,.
CCC(=O)N1c2ccccc2NC2=C(C(=O)CCC2)C1c1ccccc1 (centres undefined),1,-0.66,.
O=C(NCc1nc2ccccc2[nH]1)C1=C[C@@H](c2ccc(C(F)(F)F)cc2)C[C@@H](OCc2ccc(CO)cc2)O1,.,-0.11,.
COc1ccc(-c2nnc3n2N=C(c2ccccc2)CS3)cc1OC,.,.,1.6
CC1OC(Oc2ccc3ccc(=O)oc3c2-c2c(O)ccc3cc(Oc4ccc5ccc(=O)oc5c4)c(=O)oc23)C(O)C(O)C1O (centres undefined),.,-0.49,.
CSc1nc(N2CCOCC2)c2c3c(sc2n1)CCC3,1,-0.034,8.5*
Cn1c(=O)c2c(nc(Br)n2Cc2c(F)cccc2Cl)n(C)c1=O,.,.,-0.87
Cc1ccc(CNC(=O)C2CC3Cn4c(nc5cc6ccccc6cc54)C3N2C)o1 (centres undefined),.,1,.
Oc1ccc(Cl)cc1C(C#Cc1ccccc1)N1CCOCC1 (centres undefined),-1,1.1,.
O=C(Nc1ccc(Br)cc1)c1ccc(N2C(=O)C3CC=C(Cl)CC3C2=O)cc1 (centres undefined),-9,-0.61,.
CCOc1ccc(C2CC(c3cccc(Cl)c3)n3nc(N)nc3N2)cc1 (centres undefined),.,0.97,1.8
CCN1C(=S)SC(=O)C1=C1C=C(C)N(CCOC)C(C)=C1,.,.,-4*
Cc1ccccc1C(=O)Nc1ccc(Br)cn1,3,0.28,0.035
SMILES,EphB4 antag,DAT uptake mod,D1 mod
COc1cccc(CN(C)C(=O)c2ccc3nccnc3c2)c1,1,0.00084,.
Cc1cc(S(=O)(=O)NC2CCCCC2)ccc1OCC(=O)NCc1ccccn1,-4,1.2,-0.032
Cc1cc(N2CCN(C(=O)c3ccco3)CC2)nc(-c2ccccc2)n1,.,-0.52,-3.7*
CCN(CC(=O)Nc1cccc(OC)c1)C(=O)c1ccc(C)s1,4,-0.75,.
Cc1c(CCO)c(=O)[nH]n1C(=O)c1ccc(F)cc1,3,-0.073,.
Cc1cccnc1Nc1nc(-c2ccc(O)cc2O)cs1,4,5.4*,-0.012
COc1ccc(O)c(-c2c(-c3ccc(Cl)cc3)n[nH]c2C)c1,-2,3.7*,-0.59
Cn1nc(C(F)(F)F)c(C(=O)Nc2ccc(F)cc2F)c1Sc1ccc(Cl)cc1,-3,-0.29,.
O=C(CN(C1CCCCC1)C1CCCCC1)N1CCc2ccccc2C1,-4,0.91,.
COc1cc2ccccc2cc1C(=O)Nc1cccnc1,2,0.71,.
Cc1ccc(-c2csc(NC(=O)CSC3=NCCS3)n2)cc1,-3,0.51,.
COc1cc(OC)c(NC(=O)CCNC(=O)Cn2ccc3ccccc3c2=O)cc1Cl,-4,-0.94,.
COc1ccccc1/C=C/C(=O)c1cc(Br)ccc1OC(=O)c1ccco1,1,2.6*,.
COc1ccc(C(O)(C(=O)NNc2ccc(C)cc2)c2cccs2)cc1 (centres undefined),-2,-7.9*,.
CCCCC1=CC2=CC(=O)C(C)(OC(=O)c3ccc(Cl)nc3)C(=O)C2=CO1 (centres undefined),.,0.042,.
CCOC(=O)c1c(C)nc(-c2ccccc2)nc1NC(C)=O,3,0.67,0.58
COc1ccc(CN(C2CCCC2)S(=O)(=O)c2ccc(-n3cnnn3)cc2)cc1,-1,-0.075,.
Nc1ncnc2c1ncn2[C@H]1C[C@H](O)[C@@H](CO)O1,.,-0.35,.
COc1cc(C2C(C#N)=C(N)Oc3cc(C)oc(=O)c32)ccc1OC(=O)N1CCOCC1 (centres undefined),.,1,-3.7*
CCN(CC)c1ccc(/C=C(/C#N)c2nc3ccccc3[nH]2)c(OC(C)C)c1,11,2,.
COC(=O)c1ccc(COc2ccc3c(C)c(C)c(=O)oc3c2C)o1,22*,-0.054,-0.002
Cc1ccc(NC(=O)c2cc(Cl)nc3ccccc23)cc1,4,-2.5*,.
C[N+]1(C)CCCC(OC(=O)C(O)(c2ccccc2)c2ccccc2)C1 (centres undefined),.,-1.6,.
Cn1c(=O)c2c(nc(SCC(=O)N(C3CCCCC3)C3CCCCC3)n2C)n(C)c1=O,9,.,.
O=S(=O)(c1cc(-c2nnc(-c3ccc(Br)cc3)o2)ccc1Br)N1CCCCCC1,7,3.3*,.
SMILES,EphB4 antag,DAT uptake mod,D1 mod
COc1ccc(-c2nnn(CC(=O)N(Cc3cccs3)C(C)C(=O)NC3CCCC3)n2)cc1OC (centres undefined),7,-0.45,4*
Cn1nnnc1SCC(=O)Nc1ccccn1,0,-0.46,.
O=C(c1cc(-c2ccc(Cl)cc2)on1)N1CCOCC1,0,0.88,-3.4
CCOC(=O)c1c(N)sc(C(=O)N2CCCCC2)c1C,6,0.26,.
CC(=O)N1CCN(c2ccccc2NC(=O)COc2cc(C)ccc2C(C)C)CC1,-6,-0.39,-5.3*
O=S(=O)(NCc1ccco1)c1cccc2cccnc12,3,-0.093,-0.55
CCCN(CCC)S(=O)(=O)c1ccc(NC(=O)COc2ccccc2)cc1,-2,0.34,.
O=C(CSc1nnc(-c2ccncc2)n1-c1ccc(Cl)cc1)NCc1cccs1,4,0.36,.
Cc1nc(-c2ccccc2)sc1C1(C)CC(c2ccc(C#N)cc2)=NO1 (centres undefined),.,-0.16,.
CCCn1c(SCC(=O)c2cc(OC)ccc2OC)nc2c1c(=O)n(C)c(=O)n2C,2,.,1.7
CC(C)c1ccc(-c2nnn(CCC(=O)O)n2)cc1,-5,-0.55,-3.6*
O=C(Nc1cccc(C(F)(F)F)c1)c1cccnc1N1CCN(c2ccccc2)CC1,2,1.3,.
O=S(=O)(c1cccc(NC(=S)Nc2ccc(Br)cc2Cl)c1)N1CCOCC1,-8,0.46,.
O=S(=O)(c1ccc(Cl)s1)N1CCCc2cccc(O)c21,-1,-0.42,.
CC1(C)CC(=O)c2cnc(NC(=O)Cc3ccc(Cl)cc3)nc2C1,2,0.34,0.5
CCn1c(CSc2nc3ccccc3[nH]2)nc2cc(C(=O)O)ccc21,4,-0.59,.
